Assay results as given in PubChem BioAssay AID1159580 (chemical genetic matrix, 2015).
In all, about 5,500 compounds went through this assay and about 2,000 (36%) were called active. Not shown: some 18% with an inconclusive outcome. Cut-off read from the data, not from the text of the source: active = normalized growth mostly below about 0.91 (no sharp cut-off); inconclusive = no clear call, values can overlap the other calls; inactive = mostly above about 0.92. The list shows a part of the results.

Experiment: chemical genetic growth profiling, strain panel (AID 1159580);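 note: tested at 20 µM; growth read once vehicle control cultures reached saturation at 30 °C; 1 = growth at the plate median or of vehicle wells; lower values mean less growth of the strain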
Conditions: growth OD

Measured: normalized growth

O=[N+]([O-])O[C@H]1CO[C@H]2[C@@H]1OC[C@H]2O[N+](=O)[O-]
inactive: S. cerevisiae deletion strains, locus YJR043C, strain POL32, stronger effect = lower value 1.02 | S. cerevisiae deletion strains, locus YJR066W, strain TOR1, stronger effect = lower value 0.946 | S. cerevisiae deletion strains, locus YKL009W, strain mrt4, stronger effect = lower value 1.03 | S. cerevisiae deletion strains, locus YKL068W, stronger effect = lower value 1.01 | S. cerevisiae deletion strains, locus YKL085W, strain MDH1 (second series), stronger effect = lower value 1.01 | S. cerevisiae deletion strains, locus YKL085W, strain MDH1, stronger effect = lower value 1.01 | S. cerevisiae deletion strains, locus YKL160W, strain elf1, stronger effect = lower value 0.98 | S. cerevisiae deletion strains, locus YKL190W, strain CNB1, stronger effect = lower value 1.02 | S. cerevisiae deletion strains, locus YKR001C, strain vps1, stronger effect = lower value 1.02 | S. cerevisiae deletion strains, locus YKR026C, strain gcn3, stronger effect = lower value 0.993 | S. cerevisiae deletion strains, locus YKR091W, strain srl3, stronger effect = lower value 0.993 | S. cerevisiae deletion strains, locus YLL001W, strain dnm1, stronger effect = lower value 0.971 | S. cerevisiae deletion strains, locus YLL026W, stronger effect = lower value 1 | S. cerevisiae deletion strains, locus YLL041C, strain sdh2, stronger effect = lower value 0.998 | S. cerevisiae deletion strains, locus YLR027C, strain aat2, stronger effect = lower value 1.01 | S. cerevisiae deletion strains, locus YLR039C, strain RIC1, stronger effect = lower value 1.05 | S. cerevisiae deletion strains, locus YLR058C, strain SHM2, stronger effect = lower value 1.01 | S. cerevisiae deletion strains, locus YLR102C, strain apc9, stronger effect = lower value 1.01 | S. cerevisiae deletion strains, locus YLR113W, strain HOG1, stronger effect = lower value 0.926 | S. cerevisiae deletion strains, locus YLR221C, strain rsa3, stronger effect = lower value 0.995 | S. cerevisiae deletion strains, locus YLR258W, strain gsy2, stronger effect = lower value 0.995 | S. cerevisiae deletion strains, locus YLR262C, strain YPT6 (second series), stronger effect = lower value 1 | S. cerevisiae deletion strains, locus YLR262C, strain YPT6, stronger effect = lower value 1.02 | S. cerevisiae deletion strains, locus YLR268W, strain sec22, stronger effect = lower value 1.04 | S. cerevisiae deletion strains, locus YLR320W, strain mms22, stronger effect = lower value 0.979 | S. cerevisiae deletion strains, locus YLR330W, strain CHS5, stronger effect = lower value 1.01 | S. cerevisiae deletion strains, locus YLR342W, strain FKS1 (second series), stronger effect = lower value 1.04 | S. cerevisiae deletion strains, locus YLR342W, strain FKS1, stronger effect = lower value 0.995 | S. cerevisiae deletion strains, locus YLR357W, strain rsc2, stronger effect = lower value 0.983 | S. cerevisiae deletion strains, locus YLR370C, strain arc18, stronger effect = lower value 0.992 | S. cerevisiae deletion strains, locus YLR371W, strain rom2, stronger effect = lower value 1 | S. cerevisiae deletion strains, locus YLR384C, strain iki3, stronger effect = lower value 0.981 | S. cerevisiae deletion strains, locus YLR418C, strain cdc73, stronger effect = lower value 1.09 | S. cerevisiae deletion strains, locus YML016C, strain PPZ1, stronger effect = lower value 1.01 | S. cerevisiae deletion strains, locus YML032C, strain rad52, stronger effect = lower value 1.03 | S. cerevisiae deletion strains, locus YML120C, strain ndi1, stronger effect = lower value 0.966 | S. cerevisiae deletion strains, locus YML124C, strain tub3, stronger effect = lower value 1.02 | S. cerevisiae deletion strains, locus YMR058W, strain fet3, stronger effect = lower value 1 | S. cerevisiae deletion strains, locus YMR078C, strain ctf18, stronger effect = lower value 1.02 | S. cerevisiae deletion strains, locus YMR125W, strain sto1, stronger effect = lower value 0.996 | S. cerevisiae deletion strains, locus YMR129W, stronger effect = lower value 0.988 | S. cerevisiae deletion strains, locus YMR205C, strain PFK2, stronger effect = lower value 0.963 | S. cerevisiae deletion strains, locus YMR223W, strain ubp8, stronger effect = lower value 1.05 | S. cerevisiae deletion strains, locus YMR231W, strain pep5, stronger effect = lower value 1 | S. cerevisiae deletion strains, locus YMR307W, strain GAS1, stronger effect = lower value 1.05 | S. cerevisiae deletion strains, locus YNL067W, strain RPL9B, stronger effect = lower value 1.01 | S. cerevisiae deletion strains, locus YNL071W, strain lat1, stronger effect = lower value 0.996 | S. cerevisiae deletion strains, locus YNL128W, strain TEP1, stronger effect = lower value 1.03 | S. cerevisiae deletion strains, locus YNL183C, strain NPR1, stronger effect = lower value 0.955 | S. cerevisiae deletion strains, locus YNL209W, strain ssb2, stronger effect = lower value 0.994 | S. cerevisiae deletion strains, locus YNL233W, strain BNI4, stronger effect = lower value 1.01 | S. cerevisiae deletion strains, locus YNL248C, strain rpa49, stronger effect = lower value 1.01 | S. cerevisiae deletion strains, locus YNL250W, strain rad50, stronger effect = lower value 1.05 | S. cerevisiae deletion strains, locus YNL271C, strain bni1, stronger effect = lower value 1.01 | S. cerevisiae deletion strains, locus YNL298W, strain CLA4, stronger effect = lower value 1.03 | S. cerevisiae deletion strains, locus YNL307C, strain MCK1, stronger effect = lower value 1.02 | S. cerevisiae deletion strains, locus YNL322C, strain KRE1 (second series), stronger effect = lower value 0.979 | S. cerevisiae deletion strains, locus YNR049C, strain mso1, stronger effect = lower value 0.981 | S. cerevisiae deletion strains, locus YNR052C, strain pop2, stronger effect = lower value 1.02 | S. cerevisiae deletion strains, locus YOL006C, strain TOP1, stronger effect = lower value 1.01 | S. cerevisiae deletion strains, locus YOL012C, strain htz1 1.04 | S. cerevisiae deletion strains, locus YOL147C, strain pex11, stronger effect = lower value 1.02 | S. cerevisiae deletion strains, locus YOR001W, strain rrp6, stronger effect = lower value 1.01 | S. cerevisiae deletion strains, locus YOR061W, strain CKA2, stronger effect = lower value 1.01 | S. cerevisiae deletion strains, locus YOR069W, strain VPS5, stronger effect = lower value 1.01 | S. cerevisiae deletion strains, locus YOR070C, strain gyp1, stronger effect = lower value 1 | S. cerevisiae deletion strains, locus YOR080W, strain dia2, stronger effect = lower value 0.994 | S. cerevisiae deletion strains, locus YOR083W, strain WHI5, stronger effect = lower value 0.977 | S. cerevisiae deletion strains, locus YOR106W, strain vam3, stronger effect = lower value 1 | S. cerevisiae deletion strains, locus YOR136W, strain idh2, stronger effect = lower value 1.02 | S. cerevisiae deletion strains, locus YOR144C, strain elg1, stronger effect = lower value 1.02 | S. cerevisiae deletion strains, locus YOR184W, strain ser1, stronger effect = lower value 1.03 | S. cerevisiae deletion strains, locus YOR265W, strain rbl2, stronger effect = lower value 0.994 | S. cerevisiae deletion strains, locus YOR270C, strain vph1, stronger effect = lower value 1.02 | S. cerevisiae deletion strains, locus YOR290C, strain snf2, stronger effect = lower value 0.939 | S. cerevisiae deletion strains, locus YOR316C, strain cot1, stronger effect = lower value 1.01 | S. cerevisiae deletion strains, locus YPL051W, strain arl3, stronger effect = lower value 0.985 | S. cerevisiae deletion strains, locus YPL078C, strain atp4, stronger effect = lower value 0.979 | S. cerevisiae deletion strains, locus YPL106C, strain sse1, stronger effect = lower value 0.949 | S. cerevisiae deletion strains, locus YPL240C, strain hsp82, stronger effect = lower value 1 | S. cerevisiae deletion strains, locus YPL256C, strain CLN2, stronger effect = lower value 0.938 | S. cerevisiae deletion strains, locus YPR119W, strain clb2, stronger effect = lower value 1.02 | S. cerevisiae deletion strains, locus YPR141C, strain kar3, stronger effect = lower value 1.02 | S. cerevisiae deletion strains, locus YPR163C, strain tif3, stronger effect = lower value 1.01 | S. cerevisiae deletion strains, locus YPR167C, strain met16, stronger effect = lower value 1.02 | S. cerevisiae deletion strains, strain wtn01, stronger effect = lower value 1.05 | S. cerevisiae strains, strain wild type, stronger effect = lower value 1.02
active: S. cerevisiae deletion strains, locus YOR231W, strain MKK1, stronger effect = lower value 0.837
